# Assay outcomes deposited in PubChem BioAssay by National Center for Advancing Translational Sciences (NCATS).
# HT1080-NT tox = kills 2HG-producing HT-1080-NT fibrosarcoma cells; Potency, µM (top dose mostly 46.1 µM), most hits filed as cytotoxic; HT-1080-NT fibrosarcoma viability, CellTiter-Glo ATP luminescence, 48 h; AID 686970; 1.6% of 360,000 active;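 note: NT is the 2HG producing partner of a matched IDH1 knockdown line; nearly all actives have a fitted effect of over 55% in size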
#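 Read-out is CellTiter-Glo luminescence after 10 minutes at room temperature, following 48 hours' compound treatment of HT-1080-NT cells (750 cells/well, RPMI, 5% FBS, 37 degrees C).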
# TDP1 cell CPT = DT40-hTDP1 cell growth loss with CPT | Potency, µM (titrated, usually from 46.2 µM), most hits filed as inhibitors | chicken DT40 Tdp1-/-;hTDP1 cells + 20 nM CPT, ATP luminescence, 48 h | 12% of 420,000 active | AID 686979; note: nearly all actives have a fitted effect of over 55% in size
#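 Chicken DT40 Tdp1-/- cells stably complemented with human TDP1 were seeded at 400 cells/well in medium containing 20 nM camptothecin, exposed to pin-transferred compounds, and grown at 37 °C for at least 48 hr. Viability was read as ATP luminescence.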
# IL1B secr inh = blocks inflammasome-driven IL-1 beta release; activity change, % at 57.5 µM; 4.7% of 360,000 active; AID 743279; THP-1 LPS/ATP IL-1B secretion, AlphaLISA, 16 h; stronger effect = lower value; in the data active = activity change below about -50%; inconclusive = mostly about -30% to -49%
#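 Secreted IL-1B measured by AlphaLISA bead assay after 16 h compound exposure of THP-1 cells; compounds (final up to 57.5 uM) added 1 h before LPS (250 ng/mL) and ATP (1.25 mM) stimulation; lower signal means less secretion.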
# HT1080 IDH1KD tx = toxicity to HT-1080 IDH1 knockdown cells (counter line) | Potency, µM (titrated, usually from 46.1 µM), actives largely listed as cytotoxic | 2% of 360,000 active | HT-1080 IDH1 knockdown viability, ATP luminescence, 48 h
#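 IDH1KD HT-1080 cells, 750/well, RPMI + 5% FBS; compound pinned after 2 h settling; 48 h, 37 °C; CellTiter-Glo luminescence; % activity normalised to DMSO and no-cell wells; curves fitted, classed by r2 and efficacy.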
# DT40 TDP1 no CPT = qHTS for Inhibitors of human tyrosyl-DNA phosphodiesterase 1 (TDP1): qHTS in cells in absence of CPT; DT40 Tdp1-/- hTDP1 cells, no CPT, ATP luminescence, 48 h; 15% of 420,000 active; AID 686978, 2013; Potency, µM (series often up to 46.2 µM), most hits filed as inhibitors; note: nearly all actives have a fitted effect of over 55% in size
#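 Chicken DT40 Tdp1-/- cells complemented with human TDP1, screened without camptothecin (DMSO vehicle only), 400 cells/well. Compounds pin-transferred, cells incubated at 37 °C for at least 48 hr. Growth read as ATP-dependent luminescence (CellTiter-Glo, 30 min at RT).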
# 12-LOX inh = inhibitors of human 12S-lipoxygenase ALOX12. P18054. purified 12hLO, xylenol orange hydroperoxide absorbance. Potency, µM (highest dose often 108 µM), usual class: inhibitors. 1.1% of 580,000 active. AID 1671190
# Target sequence (P18054 whole entry, looked up): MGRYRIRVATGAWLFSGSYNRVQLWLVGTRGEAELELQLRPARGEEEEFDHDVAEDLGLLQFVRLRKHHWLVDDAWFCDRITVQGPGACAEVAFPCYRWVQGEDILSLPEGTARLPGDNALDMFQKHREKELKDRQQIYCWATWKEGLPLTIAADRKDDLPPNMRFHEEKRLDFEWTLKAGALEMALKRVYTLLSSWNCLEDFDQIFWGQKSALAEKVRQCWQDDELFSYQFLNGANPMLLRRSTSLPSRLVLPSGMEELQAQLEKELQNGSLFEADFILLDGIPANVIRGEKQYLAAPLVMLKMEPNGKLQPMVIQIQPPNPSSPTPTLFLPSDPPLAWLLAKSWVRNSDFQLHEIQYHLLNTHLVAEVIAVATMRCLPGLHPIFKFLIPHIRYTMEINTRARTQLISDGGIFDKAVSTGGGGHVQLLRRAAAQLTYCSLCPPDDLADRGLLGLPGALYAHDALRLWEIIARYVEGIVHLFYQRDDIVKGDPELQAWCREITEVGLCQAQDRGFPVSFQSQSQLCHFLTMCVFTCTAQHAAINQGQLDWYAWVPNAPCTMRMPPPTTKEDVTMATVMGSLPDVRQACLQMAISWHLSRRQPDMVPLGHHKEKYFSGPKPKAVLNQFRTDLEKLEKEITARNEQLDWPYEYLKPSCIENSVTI
#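 Purified human 12hLO at 150 nM in 25 mM Hepes, 0.01% Triton X-100, pH 7.0, preincubated 15 min at room temperature with compound. Reaction started with 40 uM arachidonic acid, 30 min at room temperature. Hydroperoxide measured by Fe-xylenol orange, 573/405 nm absorbance ratio.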
# Numbers stand for hits; 0 = inactive; ? = inconclusive; - = no result given; [ ] = dose if it differs, or a comment. This excerpt belongs to a sample that is enriched for hits. Unless noted, calls come from the whole dose curve; as a rule, active = well fitted curve in the direction sought with a large enough effect; inconclusive = small, poorly fitted or top-dose-only effect, or another doubt; inactive = no such curve, though single readings can be large; an effect the other way counts as inactive or inconclusive.
SMILES,HT1080-NT tox,TDP1 cell CPT,IL1B secr inh,HT1080 IDH1KD tx,DT40 TDP1 no CPT,12-LOX inh
Cc1ccc(S(=O)(=O)N2CCCCC2CCNC(=O)C(=O)NC2CC2)cc1 (configuration not stated),0,?,0,0,?,0
COc1ccc(C2(C(=O)NCCc3ccc(F)cc3)CCOCC2)cc1,-,-,-,-,-,0[6.33 µM]
Cc1cccc(OCC(=O)Nc2nc3c(s2)CC(C(C)(C)C)CC3)c1C (configuration not stated),-,16µM,-,-,18µM,?
O=C(COc1ccccc1[N+](=O)[O-])Nc1cccc(S(=O)(=O)NC2=NCCCCC2)c1,0,?,0,0,?,?
Cc1ccc(C)c(N(CC(=O)NC2CCCC2)S(=O)(=O)c2ccccc2)c1,0,12µM,?,0,8.2µM,0
COc1ccccc1NC(=O)Cn1c(=O)n(CCc2c[nH]c3ccccc23)c(=O)c2cccnc21,0,?,0,0,0,0
O=C(c1cccs1)N1CCN(Cc2cn[nH]c2-c2ccc(F)cc2F)CC1,0,0,-51,0,0,0
CN(C)C(=S)NC(=O)C12CC3CC(C)(CC(C)(C3)C1)C2,0,?,0,0,?,0
CCOC(=O)c1ccc(NS(=O)(=O)c2ccc3c(c2)OCCO3)cc1,-,13µM,-,-,29.1µM,0
COc1ccc(CNC(=O)C2CCCN(S(=O)(=O)c3cccc4nsnc34)C2)cc1 (configuration not stated),0,0,0,0,23µM,0
CCOC(=O)c1ccc(NC(=O)c2cc(=O)c3cc(C)cc(C)c3o2)cc1,-,-,-,-,-,0
C=C(C)C1CCC(C)=C1COC(=O)Nc1ccccc1 (configuration not stated),0,?,-62,0,?,0
Cc1nnsc1-c1nc2ccccc2n1C(CCc1ccccc1)c1nc2ccccc2[nH]1 (configuration not stated),0,?,0,0,?,0
Cc1cccc(N2CCN(C(=O)c3ccncc3)CC2C)c1 (configuration not stated),0,0,0,0,0,0
C=CCC(NCc1ccccc1)c1ccco1 (configuration not stated),0,0,0,0,0,0
COc1ccc(C(c2nnnn2C(C)(C)C)N2CCN(C/C=C/c3ccccc3)CC2)cc1 (configuration not stated),0,?,0,0,?,?
COC(=O)c1ccc(N2CCN(S(=O)(=O)c3ccc4ccccc4c3)CC2)c([N+](=O)[O-])c1,0,16µM,0,0,21µM,0
O=C(O)c1ccc(/C=C(\c2nc3ccccc3[nH]2)c2nc3ccccc3s2)cc1,?,?,-70.3,18.4µM,0,0
Cc1cc(C)c(NC(=O)CS(=O)CC(=O)Nc2ccc(N3CCOCC3)cc2)c(C)c1 (configuration not stated),0,0,0,0,0,0
CNCCN1C(=O)CC[C@H]2CN(C(=O)c3cnc4c(c3)CCCC4)CC[C@H]21,-,-,-,-,-,0
O=c1[nH]c2sc3c(c2c2nc(-c4ccc(O)cc4)nn12)CCC3,-,-,-,-,-,0
CC(C)(C)OC(=O)C[C@@H]1C/C=C\C[C@H](CC(=O)N[C@H](CO)Cc2ccccc2)C(=O)N[C@H](C(C)(C)C)COC1=O,0,?,0,0,?,0
COc1ccccc1/C=C/c1nc(S(=O)(=O)c2ccccc2)c(NCCN(C)C)o1,0,?,0,0,21µM,?
C/C(=N\N1CCN(c2ccc(Cl)cc2)CC1)c1cccc([N+](=O)[O-])c1,0,0,0,0,?,?
Cc1ccc(C(=O)Nc2ccccc2NS(=O)(=O)c2cccs2)cc1[N+](=O)[O-],-,-,-,-,-,0
SMILES,HT1080-NT tox,TDP1 cell CPT,IL1B secr inh,HT1080 IDH1KD tx,DT40 TDP1 no CPT,12-LOX inh
COc1cccc(C(O)c2ncc(-c3ccccc3)[nH]2)c1 (configuration not stated),0,?,0,0,0,0
CN(C)CCCN(C(=O)c1nc2ccccc2s1)c1nc2ccc(F)cc2s1,0,3.7µM,0,0,5.8µM,0
c1ccc(C2[C@H]3CN(CC4CCCCC4)[C@H](c4ccccc4)C34CC2(c2cccnc2)C4)cc1 (some centres not stated),0,23µM,0,0,18µM,?
O=C(CN1CCCCC1)N1CCc2ccccc21,0,0,0,0,0,?
CCn1ccnc1CN(C)C(=O)c1cc(COc2ccc(OC)c3ccccc23)on1,0,15µM,0,?,?,0
C/C=C(/C)C(=O)O[C@@H]1c2c(ccc3ccc(=O)oc23)OC(C)(C)[C@@H]1OC(=O)/C(C)=C\C,?,16.4µM,?,?,9.2µM,0
CCc1ccc(CN(C)Cc2nc(Cc3cccc(C(F)(F)F)c3)no2)nc1,0,0,0,0,?,0
O=C1Nc2c(Cl)cccc2C1=O,?,15µM,0,?,23µM,0
Cc1ccc(-c2cc(-c3ccccc3[N+](=O)[O-])[nH]n2)c(O)c1,0,?,0,?,?,?
COc1ccccc1C(CNc1ccc(S(=O)(=O)N2CCCC2)cc1[N+](=O)[O-])N(C)C (configuration not stated),?,13µM,?,0,?,0
COc1ccc(C2/C=C\CN(C(=O)c3ccc(C)cc3)CC(=O)N2Cc2ccc(F)cc2)cc1 (configuration not stated),0,0,0,0,?,?
CCOc1ccc(-c2n[nH]c3c2C(c2cccs2)N(c2ccc(Br)cc2)C3=O)cc1 (configuration not stated),-,?,-,-,?,0
COC(=O)[C@@]12C[C@@H](CC(=O)NCc3ccccc3)C(=O)N(Cc3ccc4c(c3)OCO4)C1=CCC(C)(C)C2,?,16.4µM,?,?,16.4µM,0
Clc1cccc(-c2cc3nc4c(c(N5CCN(c6cnccn6)CC5)n3n2)CCCC4)c1,0,23.1µM,0,0,?,0
O=C(N[C@@H](Cc1ccccc1)C(O)c1nc2ccccc2[nH]1)c1ccccn1 (some centres not stated),-,-,-,-,-,0
Cc1c(OCC(=O)NC2CCN(Cc3ccccc3)CC2)ccc2c3c(c(=O)oc12)CCC3,0,16µM,0,0,?,0
CN(C)c1cc(=O)c2ccnc(-c3ccc(F)c(Cl)c3)c2o1,-,-,-,-,-,0
Cc1ccccc1-n1c(SCC(=O)Nc2ccccc2Cl)nc2n[nH]c(C)c2c1=N,?,16µM,0,?,18µM,0
O=C(Nc1nnc(C2=COCCO2)o1)c1cccc([N+](=O)[O-])c1,0,0,0,0,0,0
Cc1ccc(N(CC(O)Cn2c3ccccc3c3ccccc32)S(C)(=O)=O)cc1 (configuration not stated),?,0,-66,?,?,0
CCOC(=O)c1cnc2c(C)cc(C)cc2c1NCCc1ccc(OC)c(OC)c1,-,21µM,-,-,23µM,0
CCn1cc(CN2CCC3(CCC3NC(=O)COC)CC2)cn1 (configuration not stated),-,-,-,-,-,0
